From PubChem BioAssay
A selection: hits, their analogues and other compounds. The true share with any hit is near 2.9%.
PvdQ acylase = P. aeruginosa PvdQ acylase inhibition. inhibition, % at 10 µM. hit rate 0.063% among 340,000. purified PvdQ acylase, fluorescence plate reader; in the data active = inhibition above about 30%, passing the limit was not always enough; inconclusive = no clear call, values can overlap the other calls;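 note: 0% = vehicle neutral wells and 100% = reference inhibitor wells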
Wnt act = activators of Wnt/beta-catenin signaling; AID 743398; Wnt/beta-catenin reporter cell assay, activator, plate reader; hit rate 1.2% among 300,000; activation, % at 9.35 µM; in the data active = activation above about 30%, passing the limit was not always enough; inconclusive = no clear call, values can overlap the other calls;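 note: 0% = neutral control wells and 100% = positive control wells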
N-glyco inh = N-linked glycosylation inhibition; hit rate 0.23% among 360,000; D54 ERlucT glycosylation luciferase reporter, 24 h; percent of 100 nM tunicamycin response; reporter increase, % at 12.5 µM;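 active = mean luciferase reporter signal, scaled so untreated is 0 and the glycosylation-blocking control 100, at or above a set limit in every replicate; inconclusive = mean reaches the limit but not every replicate does; inactive = mean below the limit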;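 note: luciferase carries N-glycosylation sites so blocking glycosylation raises the light; 0% = median of neutral control wells and 100% = median of 100 nM tunicamycin wells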
esBAF inh = inhibitors of esBAF chromatin remodeling in mouse ES cells. Bmi1-luciferase knock-in reporter, 24 h; 100% = twice the neutral-well signal. reporter increase, % at 12.5 µM. hit rate 2% among 350,000; in the data active = activation above about 40%; inconclusive = no clear call, values can overlap the other calls;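 note: 0% = median of the plate's neutral control wells and 100% = double that signal; a rise in the Bmi1 reporter signal indicates esBAF inhibition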
Vif imaging = blocks HIV Vif function. AID 602346. HEK293T cells, Vif self-association by quenched fluorescence, imaging, 24 h. inhibition, % at 7.49 µM. hit rate 0.35% among 340,000; in the data active = inhibition above about 50%, passing the limit was not always enough; inconclusive = no clear call, values can overlap the other calls; inactive = below about 31%
MITF TRPM1 HTS = increases MITF-driven TRPM1 promoter luciferase signal; activation, % at 12.5 µM; SK-MEL-5 TRPM1-promoter luciferase, 24 h; % of positive control, neutral wells = 0; hit rate 0.75% among 300,000;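 active = mean activation of at least 80% with every replicate also reaching 80%; inconclusive = mean reaches 80% but some replicate falls short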;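 note: 0% = neutral control wells and 100% = parthenolide positive control wells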
An asterisk follows results filed as active; ? = inconclusive; . = not tested or not shown.

SMILES	PvdQ acylase	Wnt act	N-glyco inh	esBAF inh	Vif imaging	MITF TRPM1 HTS
C[C@H](CO)N1C[C@H](C)[C@H](CN(C)C(=O)Nc2ccccc2)OCCCC[C@H](C)Oc2ccc(NC(=O)c3ccncc3)cc2C1=O	.	.	.	-1.1	.	.
COCC(=O)N(C)C[C@H]1Oc2ncc(-c3ccc(C)cc3)cc2C(=O)N([C@H](C)CO)C[C@@H]1C	.	.	.	4.6	.	.
O=C(Nc1ccccc1)N[C@@H]1CC[C@@H](CCNS(=O)(=O)c2ccccc2F)O[C@H]1CO	.	.	.	-2.8	.	.
CCCNC(=O)[C@@H]1[C@@H](CO)[C@@H]2Cn3c(ccc(-c4cccc(F)c4)c3=O)[C@H]1N2C(=O)CC	.	.	.	7.1	.	.
Cc1nn(-c2ccccc2)c(Cl)c1C1C(C#N)=C(N)OC2=C1C(=O)CC(C)(C)C2 (stereo unspecified)	-6.9	-2.4	13.5	-3.8	-11.5	-20.9
Cc1ccccc1CC(=O)Nc1ccon1	-9.8	-1.9	-0.8	-0.8	11.5	-4.7
CN(C)CCNC(=O)c1ccccc1-c1cc2ccccc2c(=O)o1	-16.0	-0.3	1.2	-0.3	10.4	8.0
Cc1ccc(-c2cc(C(F)F)n3ncc(C(=O)Nc4c(C)nn(Cc5c(Cl)cccc5Cl)c4C)c3n2)cc1	-11.8	-2.5	-0.3	-11.5	28.3	-23.6
COc1cccc(N2C(=O)C(c3ccccc3)=C(c3nc4ccccc4s3)C2NC(C)=O)c1 (stereo unspecified)	-10.5	5.8	1.8	-4.5	-4.7	-3.8
CC1CN(S(=O)(=O)c2ccc(C(=O)NCCCn3ccnc3)cc2)CC(C)O1 (stereo unspecified)	0.4	0.5	-0.5	.	52.2*	0.7
CCN(CC)c1ccc(/C=N/NC(=O)c2c[nH]c3ccccc23)cc1	8.8	.	7.2	.	-1.7	-4.1
CC(=O)Nc1ccc(N/C(=N\S(=O)(=O)c2ccccc2)c2ccccc2)cc1	-12.0	0.3	-2.0	2.8	-4.3	0.2
CO[C@H]1CN(C)C(=O)c2ccc(NC(=O)C3CCCCC3)cc2OC[C@@H](C)N(Cc2nccs2)C[C@@H]1C	.	.	.	-15.7	.	.
CC(=O)c1c(C)[nH]c(C(=O)OCC(=O)N2CCc3ccccc32)c1C	4.5	0.0	6.3	54.5*	14.0	53.5
COc1cc(/C=N/NC(=O)c2cc(-c3c(C)nn(-c4ccccc4)c3C)n[nH]2)ccc1O	4.2	-3.3	54.4*	22.5	-2.7	-22.6
C/C(=N\NC(=O)c1ccc(O)cc1)c1cccc(NC(=O)c2ccc(Cl)cc2)c1	-1.1	25.9	-3.3	52.5*	0.2	.
COc1ccccc1C(=O)Nc1ccc2c(c1)OC[C@H](C)N(CC1CC1)C[C@H](C)[C@H](OC)CN(C)C2=O	.	.	.	4.3	.	.
CC(=O)N(C)C[C@H]1Oc2ncc(-c3ccccc3F)cc2C(=O)N([C@@H](C)CO)C[C@H]1C	.	.	.	-1.6	.	.
CCCC(=O)Nc1ccc2c(c1)C(=O)N(C)C[C@@H](OC)[C@@H](C)CN(Cc1cncnc1)[C@H](C)CO2	.	.	.	2.2	.	.
CN1CCS/C1=C/C=C1/SC(=S)N(Cc2ccccc2)C1=O	1.2	?	1.7	.	51.6*	52.5
C[C@@H]1CN([C@@H](C)CO)C(=O)CCCn2cc(nn2)CO[C@H]1CN(C)C	.	.	.	-2.0	.	.
C/C(=N\NC(=O)c1ccc2c(c1)OCCO2)c1ccccc1	-10.9	47.3*	-16.3	-44.1	-1.2	.
CC(C)CN(C(=O)CCNC(=O)c1ccccc1Cl)C1CCS(=O)(=O)C1 (stereo unspecified)	13.7	32.4*	1.6	-0.4	7.5	1.0
Cc1[nH]c2ccccc2c1/C=C/c1nc2ccccc2c(=O)n1CCO	-7.4	5.4	3.5	37.5*	-8.2	19.4
COc1ccc(NC(=O)Nc2ccc3c(c2)C(=O)N([C@@H](C)CO)C[C@@H](C)[C@H](CN(C)S(=O)(=O)c2ccccc2)OCCCC[C@H](C)O3)cc1	.	.	.	-3.2	.	.
CNC[C@@H]1Oc2c(NS(=O)(=O)c3cn(C)cn3)cccc2C(=O)N([C@@H](C)CO)C[C@@H]1C	.	.	.	-2.7	.	.
Cc1cc(C)c(OCC(=O)Nc2cccc(O)c2)cc1C	-4.6	.	-7.0	55.5*	-3.8	?
COc1cccc(N/C=C/C(=O)c2ccc(OC)c(OC)c2)c1	-24.6	14.2	0.9	?	-2.4	.
